A short description of experiment [1]: qHTS assay for measurement of the activity of small molecule inhibitors on Zika virus induced Caspase-3 activity in human iPSC derived neural progenitor cells (hNPCs) (AID 1224857). Also: nearly all actives have a fitted effect of over 65% in size. Also: potency is read from the fitted curve at half-maximal effect. The method in brief: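 In medium with heparin 2 ug/ml and cyclopamine 2 uM, hNPCs (350 cells/well) received compound for one hour and then Zika virus at 2 FFU/cell; caspase activity was measured by Caspase-Glo 3/7 luminescence 6 h post-infection.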
A general note: Quantitative high-throughput screening tests each substance at several concentrations.

For experiment [2], the target named is T1, Tyrosine-protein phosphatase non-receptor type substrate 1 (Homo sapiens) + Leukocyte surface antigen CD47 (Homo sapiens) (UniProt P78324+Q08722). The experiment is described as follows: CD47-SIRPalpha protein protein interaction - LANCE assay qHTS validation (AID 1347057; active = well fitted curve in the direction sought with a large enough effect in the signal ratio, with a control signal flat, not every such curve was filed as active; the % refers to the signal ratio; also: series mostly up to about 38 µM). An outline of the steps:
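Inhibition of soluble CD47/SIRPalpha ectodomain association by titrated compounds, measured as 665/615 nm time-resolved FRET ratio after sequential 30 min room-temperature incubations.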
(TR-FRET usually uses a lanthanide donor and a delayed reading to cut background.)

The target of experiment [3] is T1, Tyrosine-protein phosphatase non-receptor type substrate 1 (Homo sapiens) + Leukocyte surface antigen CD47 (Homo sapiens). The experiment is described as follows: CD47-SIRPalpha protein protein interaction - Alpha assay qHTS validation (AID 1347059).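 Also: bead proximity luminescence from CD47 binding SIRPalpha after compound preincubation with SIRPalpha.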 An outline of the steps: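 In PBS (pH 7.4) with 0.05% IGEPAL CA-630, compound is preincubated with biotin-Avi-SIRPalpha ectodomain before His-CD47 ectodomain and affinity beads are added. Light-protected room-temperature incubations; AlphaScreen readout.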

Experiment [4] in a line: NS1 protein of Zika virus - qHTS assay to identify small molecule inhibitors in human HEK 293 cells (AID 1347053). Also: series mostly up to about 46 µM; nearly all actives have a fitted effect of over 55% in size. The method in brief:
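Read-out is a two-antibody TR-FRET for ZIKV NS1, normalized between uninfected cells and infected cells. Compound added 1 h before MR766 infection at MOI 0.5; human HEK 293 cells incubated 24 h, 37 C.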

The nature of experiment [5]: qHTS of pediatric cancer cell lines to identify multiple opportunities for drug repurposing: Primary screen for TC32 cells (AID 1347089). Also: nearly all actives have a fitted effect of over 60% in size. The method in brief:
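TC32 cells, 500-1,000/well in growth medium, compound-treated 48 h at 37 °C; viability from CellTiter-Glo luminescence. Primary screen: MIPE 11-point (0.78 nM–46 µM final), NPC 8-point (0.59 nM–46 µM final); confirmatory at 11-point dilutions.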

Experiment [6] can be described thus: qHTS of pediatric cancer cell lines to identify multiple opportunities for drug repurposing: Primary screen for DAOY cells (AID 1347090). Also: series mostly up to about 46 µM; nearly all actives have a fitted effect of over 55% in size. The method in brief: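 Eight- or eleven-point concentration series, 48 h treatment at 37 degrees C in growth media; readout CellTiter-Glo luminescence. Potency and efficacy were taken from the concentration-response curves.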

Experiment [7] in a line: qHTS assay for measurement of the activity of small molecule inhibitors on Zika virus induced Caspase-3 activity in human astrocytoma cells (AID 1224859). Also: potency is read from the fitted curve at half-maximal effect. The method in brief: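 A cell-based luminescent caspase-3/7 assay used SNB-19 cells infected with ZIKV (2 FFU/cell) for 6 h following 1 h compound pretreatment.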
A short description of experiment [8]: qHTS assay to identify small molecule inhibitors of chordoma cells - UCH-1 (AID 1259355). Also: nearly all actives have a fitted effect of over 55% in size. The method in brief:
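A 48hr growth-inhibition format: each drug tested at 15 concentrations together with added auranofin, camptothecin, doxorubicin, rubitecan and topotecan, with cell viability quantified as CellTiter-Glo luminescence.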

A short description of experiment [9]: qHTS assay to identify small molecule inhibitors of chordoma cells - UCH-2 (AID 1259356). Also: series mostly up to about 46 µM.
Experiment [10] can be described thus: P-glycoprotein substrates identified in KB-8-5-11 adenocarcinoma cell line, qHTS therapeutic library screen (AID 1346987). Also: series mostly up to about 44 µM; nearly all actives have a fitted effect of over 65% in size. An outline of the steps:
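In this qHTS, P-gp-rich KB-8-5-11 cells received library compounds across a concentration range. Viability was quantified by luminescence after 72 h at 37 degree C.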

The nature of experiment [11]: Natriuretic polypeptide receptor (hNpr1) antagonism - Pilot counterscreen GloSensor control cell line (AID 1347045; calls by dose curve; also: potency is read from the fitted curve at half-maximal effect). The method in brief:
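HEK293 cGMP-sensor cells; 2% GloSensor reagent 2 h RT; LOPAC compounds in 1:5 titrations 30-50 min; 50 uM SNP 20 min; luminescence pre-read and post-read.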
In general terms: The purpose of a counterscreen is to sort out artefacts and off-target activity.

Experiment [12] addresses Atrial natriuretic peptide receptor 1 (Homo sapiens) (UniProt P16066). The experiment is described as follows: Natriuretic polypeptide receptor (hNpr1) antagonism - Pilot screen (AID 1347049; calls by dose curve;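 also: HEK293 cells with hNpr1 and GloSensor cGMP luciferase stimulated by 0.1 nM hNppA; agonist-evoked cGMP luminescence read 20 min after hNppA addition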; also: potency is read from the fitted curve at half-maximal effect). The method in brief:
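Cells expressing receptor plus cGMP biosensor are seeded and incubated overnight at 37C, then loaded with GloSensor reagent (2% final) at room temperature for 2 h. Library compounds go on for 30 min. A pre-read precedes agonist (hNppA, 0.1 nM final) and a 20-min readout.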

Experiment [13] deals with Atrial natriuretic peptide receptor 2 (Homo sapiens) (UniProt P20594). The experiment is described as follows: Natriuretic polypeptide receptor (hNpr2) antagonism - Pilot subtype selectivity assay (AID 1347050; calls by dose curve; also: potency is read from the fitted curve at half-maximal effect). An outline of the steps:
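Read-out: GloSensor luminescence (CCD imager), baseline vs post-stimulation. HEK293 cells expressing hNpr2; compounds pre-incubated 30-50 min at ambient temperature; hNppC 1 nM final, 20 min.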

Experiment [14] has as its target T1, Tyrosine-protein phosphatase non-receptor type substrate 1 (Homo sapiens) + Leukocyte surface antigen CD47 (Homo sapiens). The experiment is described as follows: CD47-SIRPalpha protein protein interaction - HTRF assay qHTS validation (AID 1347058; active = well fitted curve in the direction sought with a large enough effect in the signal ratio, not every such curve was filed as active; the % refers to the signal ratio; also: series mostly up to about 38 µM). The method in brief: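 Soluble extracellular domains (6His-CD47, Avi-tag-biotinylated SIRPalpha) in PBS pH 7.4 with 0.05% IGEPAL CA-630. Compounds were preincubated 30 min at RT with CD47 and anti-His-Eu, then SIRPalpha and SAV-XL665 were added. TR-FRET 665/615 ratio.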

Experiment [15] deals with Parathyroid hormone/parathyroid hormone-related peptide receptor (Homo sapiens) (UniProt Q03431). The experiment is described as follows: qHTS for PTHR1 Agonists: Optimization Screen against the NCGC LOPAC library (AID 1347079).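 Also: GloSensor cAMP luminescence in HEK-293 GP2 cells expressing human PTHR1 with IBMX.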 An outline of the steps: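 Signal increase flags agonism. GP2 cells, derived from HEK-293, express human PTHR1 and a GloSensor cAMP construct.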
Sequence of Parathyroid hormone/parathyroid hormone-related peptide receptor (Homo sapiens) (Q03431 whole entry, looked up): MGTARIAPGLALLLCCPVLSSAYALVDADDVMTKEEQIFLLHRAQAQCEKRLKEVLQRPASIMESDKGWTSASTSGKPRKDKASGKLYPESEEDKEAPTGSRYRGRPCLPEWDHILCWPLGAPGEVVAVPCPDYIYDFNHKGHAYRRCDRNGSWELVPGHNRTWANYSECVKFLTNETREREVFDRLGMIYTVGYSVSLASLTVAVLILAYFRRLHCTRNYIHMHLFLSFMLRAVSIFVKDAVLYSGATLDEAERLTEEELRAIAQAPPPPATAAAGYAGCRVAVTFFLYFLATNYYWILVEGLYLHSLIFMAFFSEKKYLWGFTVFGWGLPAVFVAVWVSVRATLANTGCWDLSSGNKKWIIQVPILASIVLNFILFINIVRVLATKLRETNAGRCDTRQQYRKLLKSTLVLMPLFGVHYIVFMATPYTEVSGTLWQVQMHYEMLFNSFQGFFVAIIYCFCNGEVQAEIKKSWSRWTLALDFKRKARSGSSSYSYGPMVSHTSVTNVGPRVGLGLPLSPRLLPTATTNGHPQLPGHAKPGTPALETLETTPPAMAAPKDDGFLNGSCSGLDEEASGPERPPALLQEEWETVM

Each structure is given as a SMILES string. Results filed as inconclusive are left out. Activity calls are given as the source filed them. Unless noted, calls follow the shape of the dose curve; as a rule, active = well fitted curve in the direction sought with a large enough effect; inconclusive = small, poorly fitted or top-dose-only effect, or another doubt; inactive = no such curve, though single readings can be large; an effect the other way counts as inactive or inconclusive.

Sequence of Atrial natriuretic peptide receptor 2 (Homo sapiens) (P20594 whole entry, looked up): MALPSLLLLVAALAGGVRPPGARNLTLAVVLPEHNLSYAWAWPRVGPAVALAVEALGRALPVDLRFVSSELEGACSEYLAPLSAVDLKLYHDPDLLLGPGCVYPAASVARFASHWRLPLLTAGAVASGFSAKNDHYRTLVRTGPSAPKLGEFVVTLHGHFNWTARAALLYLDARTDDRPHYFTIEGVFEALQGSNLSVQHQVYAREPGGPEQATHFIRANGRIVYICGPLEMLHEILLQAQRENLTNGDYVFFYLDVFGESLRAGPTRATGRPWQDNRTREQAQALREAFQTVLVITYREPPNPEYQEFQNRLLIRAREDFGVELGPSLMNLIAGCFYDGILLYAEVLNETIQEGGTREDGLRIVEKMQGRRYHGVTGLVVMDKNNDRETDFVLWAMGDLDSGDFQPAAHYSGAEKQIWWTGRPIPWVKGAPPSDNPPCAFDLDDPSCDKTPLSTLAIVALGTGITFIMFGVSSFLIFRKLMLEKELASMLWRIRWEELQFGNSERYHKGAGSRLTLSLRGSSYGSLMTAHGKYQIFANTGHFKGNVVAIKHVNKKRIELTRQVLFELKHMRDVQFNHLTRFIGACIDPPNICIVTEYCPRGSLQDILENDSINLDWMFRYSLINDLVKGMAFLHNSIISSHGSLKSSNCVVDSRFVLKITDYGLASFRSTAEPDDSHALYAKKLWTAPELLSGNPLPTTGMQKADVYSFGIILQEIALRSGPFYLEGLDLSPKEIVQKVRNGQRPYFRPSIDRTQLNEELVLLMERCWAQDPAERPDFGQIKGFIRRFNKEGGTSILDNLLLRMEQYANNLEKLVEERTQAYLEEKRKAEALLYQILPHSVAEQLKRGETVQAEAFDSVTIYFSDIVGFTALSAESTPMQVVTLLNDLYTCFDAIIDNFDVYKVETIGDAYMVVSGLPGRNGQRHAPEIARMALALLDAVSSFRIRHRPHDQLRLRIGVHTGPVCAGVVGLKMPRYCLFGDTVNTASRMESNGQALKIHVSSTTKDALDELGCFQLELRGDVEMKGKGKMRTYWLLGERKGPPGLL
T1 sequence (P78324 whole entry, looked up, the tested form may be a part): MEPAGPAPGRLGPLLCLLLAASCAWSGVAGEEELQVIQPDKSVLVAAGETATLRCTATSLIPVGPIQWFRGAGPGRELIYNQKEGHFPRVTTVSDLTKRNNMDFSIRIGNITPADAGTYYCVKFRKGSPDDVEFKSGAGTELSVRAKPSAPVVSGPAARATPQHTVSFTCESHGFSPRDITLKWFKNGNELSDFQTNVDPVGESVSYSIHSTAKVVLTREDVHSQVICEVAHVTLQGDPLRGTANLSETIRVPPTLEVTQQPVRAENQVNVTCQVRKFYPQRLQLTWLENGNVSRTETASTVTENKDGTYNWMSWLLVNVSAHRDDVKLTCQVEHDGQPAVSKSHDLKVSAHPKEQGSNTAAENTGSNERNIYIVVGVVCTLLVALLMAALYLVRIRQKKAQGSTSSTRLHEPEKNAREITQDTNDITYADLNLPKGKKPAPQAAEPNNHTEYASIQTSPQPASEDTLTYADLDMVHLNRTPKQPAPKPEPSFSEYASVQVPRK
T1 sequence (Q08722 whole entry, looked up, the tested form may be a part): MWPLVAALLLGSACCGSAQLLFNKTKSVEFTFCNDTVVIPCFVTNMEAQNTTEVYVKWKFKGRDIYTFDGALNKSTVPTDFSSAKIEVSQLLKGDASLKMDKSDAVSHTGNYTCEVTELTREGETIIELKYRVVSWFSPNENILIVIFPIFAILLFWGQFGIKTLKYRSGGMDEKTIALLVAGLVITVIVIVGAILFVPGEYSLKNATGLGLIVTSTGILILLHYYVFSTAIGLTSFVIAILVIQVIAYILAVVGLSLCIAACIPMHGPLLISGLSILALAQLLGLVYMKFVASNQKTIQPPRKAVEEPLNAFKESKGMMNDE
Sequence of Atrial natriuretic peptide receptor 1 (Homo sapiens) (P16066 whole entry, looked up): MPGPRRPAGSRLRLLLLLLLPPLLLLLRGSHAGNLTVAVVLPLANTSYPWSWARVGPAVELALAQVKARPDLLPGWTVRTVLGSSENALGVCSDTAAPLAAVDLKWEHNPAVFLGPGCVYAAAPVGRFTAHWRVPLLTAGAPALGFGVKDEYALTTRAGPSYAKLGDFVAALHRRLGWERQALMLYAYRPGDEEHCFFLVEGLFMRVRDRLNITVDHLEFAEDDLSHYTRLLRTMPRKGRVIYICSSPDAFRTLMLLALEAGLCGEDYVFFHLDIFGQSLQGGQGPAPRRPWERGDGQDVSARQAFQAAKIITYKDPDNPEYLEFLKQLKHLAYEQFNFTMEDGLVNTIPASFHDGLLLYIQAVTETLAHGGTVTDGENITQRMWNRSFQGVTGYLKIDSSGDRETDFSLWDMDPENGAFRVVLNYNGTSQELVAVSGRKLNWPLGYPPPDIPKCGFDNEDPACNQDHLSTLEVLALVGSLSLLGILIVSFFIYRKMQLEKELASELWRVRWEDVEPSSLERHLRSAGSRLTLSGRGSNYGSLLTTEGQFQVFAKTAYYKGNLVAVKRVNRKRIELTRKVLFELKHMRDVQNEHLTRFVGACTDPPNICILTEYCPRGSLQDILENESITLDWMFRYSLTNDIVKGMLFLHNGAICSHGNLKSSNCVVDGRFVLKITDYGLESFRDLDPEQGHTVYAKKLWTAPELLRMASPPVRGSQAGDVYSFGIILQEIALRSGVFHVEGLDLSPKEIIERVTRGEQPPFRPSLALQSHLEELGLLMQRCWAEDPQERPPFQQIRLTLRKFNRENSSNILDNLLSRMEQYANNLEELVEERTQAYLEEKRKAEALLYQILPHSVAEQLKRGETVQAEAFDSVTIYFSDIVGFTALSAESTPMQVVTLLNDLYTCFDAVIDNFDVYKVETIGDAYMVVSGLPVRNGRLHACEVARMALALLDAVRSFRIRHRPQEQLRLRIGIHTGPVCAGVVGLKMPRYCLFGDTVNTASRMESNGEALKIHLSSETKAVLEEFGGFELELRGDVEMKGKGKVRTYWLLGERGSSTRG

`COc1ccc(/C=C2\COc3ccc(C)cc3C2=O)cc1O`: the Potency result in [1], in experiment [2] and in experiment [3] was “inactive” throughout.
With `Cc1ccc2c(n1)Oc1ccc(C(C)C(=O)OCC(=O)N(C)C)cc1C2` (configuration not stated), the Potency in experiment [1] was 14.1 µM (active). In addition, the Potency result in [4], in experiment [5] and in experiment [6] was “inactive” throughout.
`COc1ccc(-c2cc(=O)c3c(O)c(OC)c(OC)cc3o2)cc1O`: the Potency entry in experiment [1], in [4], in [2] and in experiment [3] was “inactive” each time.
On to `N=c1ccn2c(n1)O[C@H]1[C@H](O)[C@@H](CO)O[C@H]12`, for which the Potency entry in experiment [7], in experiment [8], in [9], in [10], in experiment [11] and in experiment [12] was “inactive” in each case. For the same molecule, the Potency result in experiment [13], in [4], in experiment [2], in [3] and in experiment [15] was “inactive” each time. Also, the outcome in [14] was inactive.
On to `COc1ccccc1CN[C@@H]1CCCN[C@@H]1c1ccccc1`, for which the Potency entry in [1], in [2] and in experiment [3] was “inactive” throughout. Also, the result in [14] was inactive.
For `S=c1[nH]c(-c2ccccc2)cn1-c1ccccc1`, the Potency entry in [1], in experiment [4], in experiment [2] and in experiment [3] was “inactive” each time. Besides, in experiment [14], the result was inactive.
As for `C[N+](C)(C)CCOP(=O)(O)OP(=O)([O-])OC[C@H]1O[C@@H](n2ccc(N)nc2=O)[C@H](O)[C@@H]1O`, the Potency result in experiment [7], in [8], in experiment [9], in [10], in experiment [11] and in experiment [12] was “inactive” in each case. For the same molecule, the Potency result in experiment [13], in experiment [4], in experiment [2], in [3] and in [15] was “inactive” throughout. In experiment [14], the result was inactive.
With `Cc1cn([C@H]2CC(N=[N+]=[N-])[C@@H](CO)O2)c(=O)[nH]c1=O` (some centres not stated), the Potency entry in [1], in [2] and in experiment [3] was “inactive” each time.
In the case of `CN(C)[C@@H]1C(=O)C(C(=O)NCN2CCCC2)=C(O)[C@@]2(O)C(=O)C3=C(O)c4c(O)cccc4[C@@](C)(O)C3C[C@@H]12` (some centres not stated), the Potency entry in experiment [7], in experiment [8], in experiment [9], in experiment [10], in experiment [4] and in [5] was “inactive” each time. Besides, the Potency result in [6] was “inactive”.
Take `N[C@H](CCCP(=O)(O)O)C(=O)O`: the Potency result in [1], in [4], in experiment [2] and in [3] was “inactive” in each case.
For the molecule `O=c1cc(-c2ccccc2)oc2c(O)c(O)ccc12`, the Potency result in experiment [1], in experiment [4] and in experiment [3] was “inactive” in each case.
Consider `Nc1nc2ccc([N+](=O)[O-])cc2s1`, for which the Potency in [1] was 10 µM (active). Also, the Potency result in experiment [4], in [5] and in [6] was “inactive” throughout.
As for `O=C(O)/C=C/C(O)c1ccc(Cl)cc1` (configuration not stated), the Potency entry in experiment [7], in experiment [8], in [9], in experiment [10], in [11] and in experiment [13] was “inactive” each time. Besides, in experiment [15], the Potency result was “inactive”.
With `CCCOC(=O)c1ccc(O)cc1`, the Potency entry in [7], in experiment [8], in [9], in [10], in experiment [4] and in experiment [5] was “inactive” in each case. The Potency entry in [6] is “inactive”.
Consider `CCOC(=O)c1ccccc1O`, for which the Potency entry in experiment [7], in experiment [8], in [9], in [10], in experiment [4] and in experiment [5] was “inactive” in each case. The Potency entry in experiment [6] is “inactive”.
Turning to `C=CC(N)CCC(=O)O` (configuration not stated), the Potency result in [7], in experiment [8], in [9], in experiment [10], in experiment [11] and in experiment [12] was “inactive” in each case. Besides, the Potency entry in experiment [13], in experiment [4], in experiment [2], in experiment [3] and in experiment [15] was “inactive” each time. Besides, in experiment [14], the outcome was inactive.
Turning to `Cc1ccc(C(=O)c2ccc(CC(=O)O)n2C)cc1`, the Potency result in experiment [7], in experiment [8], in experiment [9], in experiment [10], in experiment [4] and in experiment [5] was “inactive” each time. In addition, the Potency entry in experiment [6] is “inactive”.
On to `O=C(Nc1ccncc1)c1cc([N+](=O)[O-])ccc1Cl`, for which the Potency entry in experiment [1], in experiment [4], in experiment [2] and in experiment [3] was “inactive” throughout.
In the case of `CC(N)C(=O)OC(C)(C)Cc1ccc(Cl)cc1` (configuration not stated), the Potency result in experiment [7], in [8], in [9], in [10], in [11] and in [12] was “inactive” in each case. Further, the Potency result in experiment [13], in experiment [4], in [2], in [3], in [15] and in [5] was “inactive” throughout. Further, in experiment [6], the Potency entry is “inactive”. The result in experiment [14] was inactive.
Turning to `Cn1c(=O)c(-c2c(Cl)cccc2Cl)cc2cnc(Nc3ccc(N4CCOCC4)cc3)nc21`, the Potency entry in [1] and in experiment [2] was “inactive” throughout. For the same molecule, the result in experiment [14] was inactive.
`CC1(C)S[C@@H]2[C@H](NC(=O)[C@H](N)c3ccccc3)C(=O)N2[C@H]1C(=O)O`: the Potency result in experiment [1], in [4], in experiment [5] and in [6] was “inactive” in each case.
Turning to `O=C(NOCC1CC1)c1cc(Br)c(F)c(F)c1Nc1ccc(I)cc1Cl`, the Potency entry in experiment [1], in experiment [4], in [2] and in experiment [3] was “inactive” each time.
Take `Nc1nc(OCC2CCCCC2)c2[nH]cnc2n1`: the Potency entry in experiment [1], in experiment [2] and in experiment [3] was “inactive” in each case. In addition, in experiment [14], the result was inactive.
As for `c1ccc2sc(SSc3nc4ccccc4s3)nc2c1`, the Potency entry in experiment [7], in [8], in experiment [9], in [10], in [4] and in experiment [5] was “inactive” each time. Moreover, in experiment [6], the Potency entry was “inactive”.
As to `COc1ccc(/C=C/C(=O)Nc2ccccc2C(=O)O)cc1OC`, the Potency was 7.08 µM (active) in experiment [7], 1.85 µM (active) in experiment [11], 9.53 µM (active) in experiment [12] and 3.69 µM (active) in experiment [13]. Further, the Potency entry in experiment [8], in [9], in [10], in [4], in experiment [2] and in experiment [3] was “inactive” throughout.
Consider `COc1cc(OC)cc(-c2cc3cnc(N)nc3nc2NC(=O)NC(C)(C)C)c1`, for which the Potency entry in experiment [1], in experiment [4], in experiment [2] and in [3] was “inactive” in each case. Further, the outcome in experiment [14] was inactive.
Take `CC(C)(C)c1nnc(NS(=O)(=O)c2ccc(N)cc2)s1`: the Potency entry in experiment [1], in experiment [4], in experiment [5] and in experiment [6] was “inactive” in each case.
On to `COc1ccc(C(=O)/C(Cc2cc(OC)c(OC)c(OC)c2)=C(\C(=O)O)c2ccc3c(c2)OCO3)cc1`, for which the Potency entry in [1], in experiment [2] and in [3] was “inactive” in each case.

The values are drawn from PubChem BioAssay (NCATS).
